# Screens from PubChem.
# This excerpt belongs to a sample that is enriched for hits.
# SARS PLP yeast: qHTS of Yeast-based Assay for SARS-CoV PLP | S. cerevisiae expressing SARS-CoV PLpro, growth rescue | Potency, µM (series often up to 32.9 µM), for the others: at the top dose activity, positive = growth rescue, most hits filed as activators | 0.19% of 330,000 active; further: potency means the concentration at half of the fitted maximal effect; 0% is about no effect; nearly all actives have a fitted effect of over 55% in size
# Cycloheximide cs: Cycloheximide Counterscreen for Small Molecule Inhibitors of Shiga Toxin; 12% of 300,000 active; cell reporter, cycloheximide protein synthesis inhibition counterscreen; AID 2314, 2010; max response, %; in the data active means max response mostly above about 13%, no sharp cut-off; inactive means mostly below about 14%; further: read at 38.3 µM for the half of the compounds with a filed dose; 0% is about no effect
# Shiga toxin inh: A qHTS for Small Molecule Inhibitors of Shiga Toxin; Vero cells, Shiga toxin protein synthesis inhibition reporter; inhibition, % at 38.7 µM; 9.2% of 290,000 active; in the data active means inhibition mostly above about 28%, no sharp cut-off; inactive means mostly below about 43%; further: 0% is about no effect
# TbPYK inhibitor: qHTS of Trypanosoma Brucei Inhibitors; TbPYK enzyme, Kinase-Glo Plus ATP luminescence, 45 min; Potency, µM (top dose mostly 76.8 µM), for the others: top-dose activity, negative = inhibition, hits mostly inhibitors; 0.12% of 410,000 active; AID 624173, 2012; active means well fitted curve in the direction sought with a large enough effect; inconclusive means small, poorly fitted or top-dose-only effect, or another doubt; inactive means no such curve, though single readings can be large; an effect the other way counts as inactive or inconclusive; further: potency means the concentration at half of the fitted maximal effect; on the % scale 0 is the no-effect control and ±100 the full control effect; nearly all actives have a fitted effect of over 50% in size
#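 ADP (130 uM final) triggers the TbPYK reaction after compound addition; incubation is 45 min at room temperature. Kinase-Glo Plus is then added and luminescence imaged. Normalized data are fitted to concentration-effect curves.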
# NS1 inh: qHTS Assay for Inhibitors of Influenza NS1 Protein Function. 0.4% of 270,000 active. Potency, µM (doses to about 46.1 µM), for the others: at the top dose activity, positive = more growth; further: potency means the concentration at half of the fitted maximal effect; actives are rising curves; nearly all actives have a fitted effect of over 50% in size
#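 OD600 was taken as the measure of yeast growth restored by compound in an NS1-expressing S. cerevisiae strain. Cells had been washed out of glucose medium and diluted 1:100 into galactose -URA medium, pH 6.0.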
# LmPK inhibitor: qHTS Assay for Inhibitors of Leishmania Mexicana Pyruvate Kinase (LmPK). Q27686. purified LmPK, Kinase-Glo ATP luminescence, 1 h. Potency, µM (doses to about 57.5 µM), without a hit: at the highest dose activity change, negative = inhibition, hits mostly inhibitors. 0.37% of 290,000 active. AID 1721, 2009; active means well fitted curve in the direction sought with a large enough effect; inconclusive means small, poorly fitted or top-dose-only effect, or another doubt; inactive means no such curve, though single readings can be large; an effect the other way counts as inactive or inconclusive; further: potency means the concentration at half of the fitted maximal effect; on the % scale 0 is the no-effect control and ±100 the full control effect
# Target sequence (Q27686 whole entry, looked up): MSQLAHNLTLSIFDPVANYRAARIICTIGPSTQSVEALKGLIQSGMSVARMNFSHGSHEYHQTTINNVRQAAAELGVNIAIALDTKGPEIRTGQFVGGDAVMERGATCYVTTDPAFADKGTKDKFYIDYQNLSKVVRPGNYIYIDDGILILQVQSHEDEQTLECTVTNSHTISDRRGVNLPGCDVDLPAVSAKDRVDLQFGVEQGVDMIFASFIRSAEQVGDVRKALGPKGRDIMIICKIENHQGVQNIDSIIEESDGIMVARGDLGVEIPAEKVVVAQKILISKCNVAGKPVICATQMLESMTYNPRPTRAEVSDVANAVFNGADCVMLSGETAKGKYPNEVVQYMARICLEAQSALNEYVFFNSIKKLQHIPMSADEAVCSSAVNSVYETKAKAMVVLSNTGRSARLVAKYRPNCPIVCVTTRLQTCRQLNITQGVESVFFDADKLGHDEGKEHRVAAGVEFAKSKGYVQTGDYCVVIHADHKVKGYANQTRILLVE
#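 Kinase-Glo luminescence read after 1 h RT reaction of 0.1 nM LmPK with 0.5 mM PEP and 0.1 mM ADP. Activity scaled between uninhibited and enzyme-free controls.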
# Starred values were filed as active, the others as inactive; i = inactive; ? = inconclusive; · = no result given; + = active, no number; ! = not confirmed by another sample; [ ] = dose if it differs, or a comment. Unless noted, the call rests on the fitted dose curve.
SMILES,SARS PLP yeast,Cycloheximide cs,Shiga toxin inh,TbPYK inhibitor,NS1 inh,LmPK inhibitor
O=C(Nc1ccccc1)c1ccn[nH]1,-5%,38*,94*,-10%,-7%,-17%
CCCC(C)NC(=O)c1ccc(OCc2ccc(Cl)cc2)c(OC)c1 (configuration not stated),?,11,17,0%,-1%,1%
CC(C)c1ccc(N(CC(=O)NCc2ccco2)C(=O)CCC(=O)Nc2ccccn2)cc1,-1%,11*,51*,-18%,14%,5%
Cc1cc(C(=O)OCC(=O)Nc2c(F)cccc2F)c(C)n1-c1ccccc1,0%,55*,110*,-16%,-14%,-3%
Clc1ccc2nc(NCc3ccccc3)c3nncn3c2c1,·,·,·,-6%,·,·
COc1ccc(Nc2nc(OC)nc(OC)n2)cc1,0%,8,22,-4%,-2%,-7%
COc1cccc(N=c2oc3ccc(OC)cc3cc2-c2nc3ccccc3[nH]2)c1,·,40*,94*,0%,0%,-12%
c1ccc(Nc2nc(-c3ccccc3)ns2)cc1,-3%,52*,82*,5%,-14%,6%
O=C(NNc1ccc([N+](=O)[O-])cc1)c1ccccc1F,-4%,25*,21,-7%,-48%,-3%
Oc1ccc(-c2c(-c3ccsc3)sc3ccccc23)cc1,-40%,2,-8,-3%,-43%,5%
Nc1c(C(=O)c2ccccc2)oc2ccccc12,-6%,22*,28,-3%,-5%,-1%
O=C(O)c1cccc(NC(=S)NC(=O)c2ccncc2)c1,1%,10,8,-5%,·,6%
COc1ccc(N2C(=O)c3ccccc3NC23CCC(C)CC3)cc1 (configuration not stated),7%,32*,54,-5%,5%,2%
CC(=O)c1cccc(NC(=O)N(c2ccccc2)c2ccccc2)c1,9%,3,·,1%,12%,0%
COc1cccc(-n2ccn(CC(=O)Nc3ccccc3F)c(=O)c2=O)c1,·,·,·,4%,·,·
C=CCN1c2ccccc2[C@]23C[C@@H](C(=O)OC)N(S(=O)(=O)CCCC)C2=NC(C(=O)OC)=C(C(=O)OC)[C@H]13,·,·,·,·,·,2%[11.5 µM]
c1ccc(N2CC3CCc4ccccc4C3=N2)cc1 (configuration not stated),0%,39*,64*,0%,1%,-7%
CCc1cc2c(SCC(=O)c3cccs3)ncnc2s1,0%,16*,-15,-3%,4%,2%
CC(C)=CCN1CCN(Cc2cnc(N3CCOCC3)s2)CC1CCO (configuration not stated),-1%,58*,98*,-4%,-2%,2%
CCOc1cc(/C=C/c2ccc3cccc([N+](=O)[O-])c3n2)ccc1OCC(=O)N(C)C,0%,3,10,-1%,·,3%
Cn1ccc(C(=O)Nc2sc3c(c2C#N)CCC3)n1,-5%,16*,12,-19%,-28%,9%
Cc1nc(SCC(=O)NCc2ccc3c(c2)OCO3)nc(C)c1C,-3%,·,·,-1%,·,·
CCn1c(COc2ccc(C)cc2)nnc1SCc1ccc(C#N)cc1,-11%,-2,-4,-18%,-141%,6%
CCc1nc2c(OCc3ccc(Cl)cc3Cl)cccn2c1N(C)C(C)=O,·,·,·,2%,·,·
COc1cc(OC)c(OC)cc1/C=N/NC(=S)NCCN1CCOCC1,2%,7,5,-13%,·,19%
SMILES,SARS PLP yeast,Cycloheximide cs,Shiga toxin inh,TbPYK inhibitor,NS1 inh,LmPK inhibitor
CC1CCC(NC(=O)Cn2ncc3ccccc32)CC1 (configuration not stated),-3%,18*,+,-4%,1%,2%
COc1ccccc1-c1nc2n(n1)C(c1ccccc1Cl)C(C(=O)Nc1cccnc1)=C(C)N2 (configuration not stated),·,·,·,4%,·,·
COc1ccc(-c2cc(=Nc3ccc(C(=O)O)cc3)c3cc(C)ccc3o2)cc1,0%,63*,161*,-3%,·,1%[11.5 µM]
Cc1cc(C)cc(NC(=S)Nc2cccc3cnccc23)c1,-3%,6,-17,4%,·,9%
Cc1ccc(CN2CN(S(=O)(=O)c3cccs3)c3nc4ccccc4nc32)cc1,5%,91*,81*,-2%,-1%,-2%
Cc1ccc(S(=O)(=O)N/N=c2\oc3ccccc3cc2C(=O)Nc2cccc(C)c2)cc1,0%,62*,71*,·,7%,0%
CC1CCN(S(=O)(=O)c2ccc3c(c2)N(CC(=O)NCCCN2CCCCC2)C(=O)CS3)CC1,-1%,-2,13,0%,-3%,1%
CCc1ccc(N(C(=O)c2csnn2)C(C(=O)NC(C)(C)C)c2ccccn2)cc1 (configuration not stated),-2%,29*,76*,-9%,4%,-13%
CCCN1CCC(=O)N(CCSc2ccc(NC(C)=O)cc2)CC1,-1%,64*!,108*!,5%,9%,3%
COc1ccc(CNC(=O)CCc2nc(-c3ccc(OC)cc3)no2)cc1,·,·,·,4%,·,·
COc1ccc(-c2noc(COc3ccc4c(c3)OCO4)n2)cc1,3%,-4,7,3%,6%,2%
COc1cccc(NC(=O)c2oc3ccccc3c2NC(=O)c2ccc(F)c(F)c2)c1,·,·,·,-5%,·,·
CC(C)(C)OC(=O)N1CCCC1C(=O)NC1COC2CC(n3ccc(=O)[nH]c3=O)OC12 (configuration not stated),·,-2,-7,·,·,·
COc1ccc(OC)c(Nc2nc3ccccc3n3c(C)nnc23)c1,·,·,·,-1%,·,·
CCCn1cc(NC(=O)c2cc(-c3ccccc3)on2)cn1,-16%,35*,68*,-4%,-152%,2%
CCOC(=O)N1CCN(C(=O)c2ccc(NC(C)=O)cc2)CC1,0%,-2,2,-3%,0%,-1%
Cc1cc(=O)[nH]c(NCc2ccc(Cl)cc2)n1,3%,4,11,-15%,9%,1%
Cc1ccc(S(=O)(=O)N2CCc3c2cc([N+](=O)[O-])cc3[N+](=O)[O-])cc1,-4%,-1,24,0%,1%,2%
O=C(Nc1cccc(S(=O)(=O)Nc2ccc(Cl)cc2)c1)c1cc2c(s1)CCCC2,-12%,7,-13,-13%,-5%,-2%
Brc1ccc(OCCN2CCOCC2)cc1,-7%,15,23*,-2%,4%,-4%
COCCN1C[C@@H](CO)O[C@@H](n2cnc3c(NC4CCC4)ncnc32)C1,·,·,·,-10%,·,·
Cc1cc(C)n(CCC(=O)Nc2ccc(-c3ccno3)cc2)n1,1%,-4,-3,-3%,-7%,-1%
COc1ccc(C(=O)Nc2ccc(N3CCN(C)CC3)cc2)cc1OC,5%,30*,48*,4%,-5%,-3%
Cc1cc(C)cc(NC(=O)c2c(C)nc3ccccn23)c1,0%,11,16,-6%,-1%,7%
Nc1nc(N)c(N=Nc2ccc(C(=O)O)cc2)c(N)n1,0%,3,14,-1%,-3%,-6%
COc1cc2oc(=O)cc(-c3ccc(-c4cccc(N)c4)cc3)c2c(OC)c1OC,·,13,i,·,·,·
O=C(NCc1ccc(F)cc1)c1nc(-c2cccs2)no1,-3%,1,26,1%,·,-1%
